This is one part of a sample in which hits are shown more often than they occur.
STK33 kin inh – human STK33 kinase inhibition | Q9BYT3 | ADP-Glo luminescence, MBP substrate | inhibition, % at 12.5 µM | 27,000 compounds, 0.44% hits; in the data active = inhibition above about 20%; inconclusive = no clear call, values can overlap the other calls
Target sequence (Q9BYT3 whole entry, looked up): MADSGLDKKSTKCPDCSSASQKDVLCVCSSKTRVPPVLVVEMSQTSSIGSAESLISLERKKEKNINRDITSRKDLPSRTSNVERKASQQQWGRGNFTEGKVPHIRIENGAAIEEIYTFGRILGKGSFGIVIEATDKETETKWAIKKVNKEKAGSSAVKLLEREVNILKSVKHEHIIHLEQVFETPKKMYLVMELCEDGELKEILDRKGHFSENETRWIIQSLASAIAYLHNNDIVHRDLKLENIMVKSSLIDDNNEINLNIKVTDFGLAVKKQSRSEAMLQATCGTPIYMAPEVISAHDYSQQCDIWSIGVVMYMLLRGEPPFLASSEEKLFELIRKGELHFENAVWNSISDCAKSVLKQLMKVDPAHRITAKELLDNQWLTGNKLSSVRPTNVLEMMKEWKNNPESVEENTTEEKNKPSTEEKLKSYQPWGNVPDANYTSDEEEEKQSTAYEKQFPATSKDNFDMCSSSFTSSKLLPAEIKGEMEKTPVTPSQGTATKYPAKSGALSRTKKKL
PD-1 reverse act – activators reversing PD-1 mediated T-cell inhibition; AID 2316; 29,000 tested, under 10 active; primary human CD4 T cells, PD-L1 beads, CellTiter-Glo 96 h; activation, % (concentration not given with the values); call rule not given here;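 note: 0% = median vehicle wells and 100% = positive control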
NOMO-1 viab – STK33 inhibitor candidate reducing NOMO-1 cell viability; AID 2330; NOMO-1 AML viability, CellTiter-Glo luminescence, 72 h; inhibition, % (concentration not given with the values); 37,000 compounds, 7.5% hits; in the data active = inhibition above about 80%; inconclusive = no clear call, values can overlap the other calls
* = called active by the depositor; u = inconclusive; x = no result shown.

SMILES	STK33 kin inh	PD-1 reverse act	NOMO-1 viab
Cc1cc2ncc(-c3ccnc(SCc4c(Cl)cccc4Cl)n3)c(C)n2n1	x	0	16
COc1ccccc1OCC(=O)Nc1ccc(-c2nc3ccc(C)cc3[nH]2)cc1	17	-8	110*
CC(C)OC(=O)CSc1nc(-c2cccs2)cc(C(F)(F)F)c1C#N	0	-1	40
COc1ccc(S(=O)(=O)Nc2ccc3c(c2)CC(=O)N([C@@H](C)CO)C[C@@H](C)[C@@H](CN(C)Cc2ccc(-c4ccccc4)cc2)O3)cc1	3	1	62
O=C(CN1C(=O)c2ccccc2S1(=O)=O)Nc1ccccc1C(=O)N1CCCC1	-3	2	17
Cc1ccc(-c2nc3cc(Cl)ccc3o2)cc1NC(=O)COc1ccccc1[N+](=O)[O-]	-2	3	31
C[C@H]1CN([C@@H](C)CO)C(=O)Cc2cc(NC(=O)Nc3ccc(F)cc3)ccc2O[C@@H]1CN(C)Cc1ccc(C(F)(F)F)cc1	3	x	117*
C[C@H]1CN([C@@H](C)CO)C(=O)Cc2cc(NC(=O)Cc3cn(C)c4ccccc34)ccc2O[C@H]1CN(C)Cc1ccc(Oc2ccccc2)cc1	3	-2	u
COC(=O)c1cccc(C(=O)Nc2cnc3ccccc3c2)n1	x	-1	123*
CC1(C)CC[C@]2(C(=O)OC3OC(CO)C(O)C(O)C3O)CC[C@]3(C)C(=CCC4[C@@]5(C)CC[C@H](OC6OC(C(=O)O)C(O)C(O)C6O)C(CO)(CO)C5CC[C@]43C)[C@@H]2C1 (stereo not given in full)	-3	-3	120*
COc1ccc(CN(C)C[C@@H]2Oc3ccc(NC(=O)Nc4ccc(C(F)(F)F)cc4)cc3C(=O)N([C@@H](C)CO)C[C@H]2C)cc1	x	x	117*
Cc1ccc(S(=O)(=O)N(C)C[C@@H]2Oc3ccc(NC(=O)Nc4ccc(C(F)(F)F)cc4)cc3C(=O)N([C@H](C)CO)C[C@@H]2C)cc1	0	-2	115*
Clc1ccc2ncnc(NCc3ccc4c(c3)OCO4)c2c1	1	-2	83*
COc1ccccc1NC(=O)Cn1nnc(-c2cccs2)n1	0	0	3
CCn1c(SCC(=O)Nc2ccc(Br)cc2F)nnc1-c1ccccc1Cl	6	x	4
C[C@@H]1CN([C@@H](C)CO)C(=O)Cc2cc(NC(=O)Nc3ccc(C(F)(F)F)cc3)ccc2O[C@@H]1CN(C)Cc1ccccc1	-2	x	u
COc1ccc(NC(=O)Nc2cccc3c2O[C@@H](CN(C)S(=O)(=O)c2ccc(OC)cc2)[C@H](C)CN([C@H](C)CO)C3=O)cc1	x	-2	16
C[C@H]1CN([C@@H](C)CO)C(=O)Cc2cc(NC(=O)Nc3cccc4ccccc34)ccc2O[C@@H]1CN(C)Cc1ccc(C(=O)O)cc1	2	3	3
O=C(Cn1nc(C(F)(F)F)c2c1CCCCC2)Nc1ccc(S(=O)(=O)N2CCCC2)cc1	-2	0	45
CC(=O)c1cccc(N(CC(=O)Nc2c(C)cccc2C)S(C)(=O)=O)c1	-2	-2	-27
COc1cc(OC)c(C(O)C(C)O)cc1OC (stereo not given)	-1	2	90*
Cc1cccc(C(=O)NN(c2ccccc2)c2ccccc2)c1	x	0	59
O=C1N(c2cccc(Cl)c2)C(=Nc2cccc(Cl)c2)SC12CC2	x	-2	114*
CC(C)(C)[C@H]1COC(CC2=N[C@@H](C(C)(C)C)CO2)=N1	x	0	6
C[C@@H]1CCCCO[C@H](CN(C)Cc2ccc(C(=O)O)cc2)[C@@H](C)CN([C@H](C)CO)C(=O)c2cc(NC(=O)C3CCCCC3)ccc2O1	1	1	15
SMILES	STK33 kin inh	PD-1 reverse act	NOMO-1 viab
O=C(Cn1c2ccccc2n2nc(-c3cccs3)nc12)c1ccc(Cl)cc1	7	-14	115*
Cc1ccc(-c2noc(CSc3nnc(-c4cccs4)n3-c3ccccc3)n2)cc1	2	1	31
COc1cc2c(cc1O)CCC1C2CC[C@@]2(C)C1CC[C@@H]2O (stereo not given in full)	3	-9	97*
COc1cccc(OCC(=O)Nc2ccc(-c3nc4ccccc4[nH]3)cc2)c1	-2	-3	1
COc1ccc(NC(=O)Nc2ccc3c(c2)C(=O)N([C@@H](C)CO)C[C@@H](C)[C@@H](CN(C)Cc2ccc(Oc4ccccc4)cc2)O3)cc1	1	-5	117*
C[C@@H]1CN([C@@H](C)CO)C(=O)c2cccc(NC(=O)c3nc4ccccc4s3)c2O[C@@H]1CN(C)S(=O)(=O)c1ccccc1	x	0	102*
C[C@@H]1CN([C@H](C)CO)C(=O)c2cccc(NC(=O)CCCCCC(=O)Nc3ccccc3N)c2O[C@@H]1CN(C)S(=O)(=O)c1ccccc1	x	-1	47
C/C=C/C=C/C(=O)O[C@@H]1C=C(CO)[C@](O)(CO)[C@@]2(C)CCCC(C)(C)[C@H]12	-2	3	63
Cc1cc(C)c(OCC(=O)Nc2c[nH]c(=O)[nH]c2=O)cc1C	-4	x	-3
